This assay is described as follows: GAPDH versus PEG-3 reporter suppression – cell-based, luminescence, counter-screen for PEG-3 promoter inhibitor project, SAR follow-up (AID 651551). As to conditions: HeLa PEG-Prom / GAPDH luciferase reporter, 6 or 24 h, run 2, 24 h; at 99 µM (top of the series).

The source of these data is PubChem BioAssay AID651551 (Sanford-Burnham Center for Chemical Genomics, 2012).

As to `Cc1cc(NC(=O)c2ccccc2)n(-c2nc3ccccc3[nH]2)n1`, the inhibition % (higher = more inhibition) was -1.45%.
Then `Cc1ccc(Cl)cc1Nc1nc(-c2sc(NC(=O)c3ccco3)nc2C)cs1`, with 85.8%; and `COc1ccccc1Nc1nc(-c2sc(NC(=O)c3ccco3)nc2C)cs1`, with 76.4%; and `CCn1nc(C(=O)Nc2nc(-c3ccccn3)cs2)c2ccccc2c1=O`, with 53.9%.
Then `CCCn1nc(C(=O)Nc2nc3ccccc3s2)c2ccccc2c1=O`, with 44.3%.
Then `COCCCNC(=O)c1ccc(Cn2c(=O)c3ccccc3n(Cc3ccccc3C#N)c2=O)cc1`, with 78%; and `COc1ccc(Cl)cc1Nc1nc(-c2sc(NC(=O)c3ccccc3)nc2C)cs1`, with 75.6%.
As for `Cc1cc(NC(=O)c2ccccc2C)n(-c2nc3ccccc3[nH]2)n1`, the inhibition % (higher = more inhibition) was 76.4%.
Then `CCCn1nc(C(=O)Nc2nc(-c3ccccn3)cs2)c2ccccc2c1=O`, with 71.7%; and `Cc1cc(NC(=O)c2ccccc2)n(-c2nc3ccccc3n2C)n1`, with 4.57%.
Then `CCCn1nc(C(=O)Nc2nc(-c3ccncc3)cs2)c2ccccc2c1=O`, with 72%.
With `COc1ccc(-n2nc(C(=O)NCC(=O)Nc3ccc(OC)c(OC)c3)c3ccccc3c2=O)cc1`, the inhibition % (higher = more inhibition) came to 86.5%.
In the case of `Cc1cc(NC(=O)c2cccc(C)c2C)n(-c2nc3ccccc3[nH]2)n1` it was 54.6%.
In the case of `COc1ccc(-n2nc(C(=O)NCC(=O)Nc3cc(OC)c(OC)c(OC)c3)c3ccccc3c2=O)cc1OC` it was 71.7%; in that of `Cc1nc(NC(=O)c2ccccc2)sc1-c1csc(Nc2cccc(Cl)c2C)n1`, 46.8%.
In the case of `Cc1nc(NC(=O)c2ccccc2)sc1-c1csc(Nc2ccccc2Cl)n1` it was 60.8%; in that of `CCn1cc(C(=O)NCc2ccco2)c(=O)c2cc(S(=O)(=O)N3CCCC3)ccc21`, 48.4%.
